Screening results (PubChem BioAssay)
Marburg entry inh: inhibitors of Marburg virus binding or cell entry; actives 1.8% (n = 300,000); Potency, µM (doses to about 37.8 µM), for inactives: at the highest dose activity change, negative = inhibition, actives largely listed as inhibitors; Marburg virus pseudotyped entry inhibition, cell reporter; calls by dose curve; tested in HEK293 cells; further: potency means the concentration at half of the fitted maximal effect
HCV inh: inhibitors of hepatitis C virus infection; Potency, µM (top dose mostly 41.8 µM), for inactives: at the highest dose activity change, negative = inhibition, hits mostly inhibitors; Huh7.5.1 HCVcc-Cre infection, luciferase reporter, 44 h; AID 651820; actives 3.4% (n = 340,000); active means well fitted inhibition curve with a large enough effect; inconclusive means small, poorly fitted or top-dose-only effect, or another doubt; inactive means no such curve, though single readings can be large or run the other way; further: potency means the concentration at half of the fitted maximal effect
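Compounds are dispensed onto cells plated 4 h earlier at 1,000 per well, with HCVcc-Cre virus (about 0.5 moi) added next. Following 44 h of culture, luminescent signal is measured for 15 sec after 15 min with substrate at room temperature.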
VACV Venus inh: inhibitors of vaccinia virus (Venus reporter); Vaccinia virus Venus reporter expression, fluorescence; Potency, µM (doses to about 36.5 µM), for inactives: at the highest dose activity change, negative = inhibition, most hits filed as inhibitors; actives 0.46% (n = 330,000); AID 720580; calls by dose curve; tested in A549 cells; further: potency means the concentration at half of the fitted maximal effect; nearly all actives have a fitted effect of over 30% in size
Vaccinia mCherry: inhibitors of vaccinia virus infection (mCherry reporter signal); AID 720579; actives 0.63% (n = 310,000); Potency, µM (titrated, usually from 36.5 µM), for inactives: top-dose activity change, negative = inhibition, actives largely listed as inhibitors; Vaccinia virus mCherry reporter infection, fluorescence; calls by dose curve; tested in A549 cells; further: potency means the concentration at half of the fitted maximal effect; nearly all actives have a fitted effect of over 35% in size
HCMV antiviral: blocks human cytomegalovirus replication; HFF cells, HCMV-luciferase reporter, 72 h; stronger effect = lower value; activity change, negative = inhibition, % at 57.5 µM; actives 4.5% (n = 410,000); AID 1259415; in the data active means activity change below about -60%; inconclusive means no clear call, values can overlap the other calls; inactive means above about -39%
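Screen run at 2 compound doses on HFFs infected with reporter HCMV, MOI 1 PFU/cell. Luciferase activity from cell lysates at 72 h post infection gave inhibition relative to buffer-only and Salinomycin wells.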
Lassa entry inh: Lassa virus entry inhibition; actives 1.2% (n = 300,000); Lassa virus pseudotype entry inhibition, cell reporter; Potency, µM (series often up to 37.9 µM), for inactives: at the highest dose activity change, negative = inhibition, hits mostly inhibitors; AID 540256; calls by dose curve; tested in HEK293 cells; further: potency means the concentration at half of the fitted maximal effect; nearly all actives have a fitted effect of over 50% in size
Active calls of the source: *; i = inactive; ? = inconclusive; / = no result given; ! = not active in a repeat; [ ] = remark or other dose. Compounds with a hit are over-represented: about 7.8% of the library has one in this group of screens. On the % scale 0 is the no-effect control and ±100 the full control effect.

SMILES | Marburg entry inh | HCV inh | VACV Venus inh | Vaccinia mCherry | HCMV antiviral | Lassa entry inh
CN1CCN(c2ncnc3c2[nH]c2ccc(F)cc23)CC1 | -6% | 10µM* | -14% | -9% | -13 | 0%
Cc1ccc2c(c1)nnn2C1CCN(S(=O)(=O)c2ccc(C(=O)O)cc2)CC1 | 16%[46.1 µM] | 34% | 5% | 8% | -67* | -8%
Cc1onc(-c2c(F)cccc2Cl)c1C(=O)OCC(=O)Nc1cccc(S(=O)(=O)N(C)C)c1 | 16µM* | ? | ? | ? | -70* | ?
O=C(NCC1CCC2(CCN(Cc3ccc4ncccc4c3)CC2)O1)C1CCCO1 (stereo not given) | / | / | -13% | i | / | /
COc1ccc(OC)c(NC(=O)c2cc(S(=O)(=O)NCCc3ccc(Cl)cc3)ccc2F)c1 | / | / | -16% | -13% | -20 | -2%[46.1 µM]
COc1cc(C(=S)N2CCN(C(c3ccccc3)c3ccccc3)CC2)cc(OC)c1O | / | 11µM* | / | / | -27 | /
Cc1ccc(OCC(=O)Nc2nnc(S(=O)(=O)N3CCc4ccccc43)s2)cc1 | / | / | -5% | -8% | 8 | 19%[46.1 µM]
CC(=O)[C@@]1(O)C(C)CC2C3C=C(C)C4=Cc5c(cnn5-c5ccccc5)C[C@]4(C)C3C(O)C[C@@]21C (stereo not given in full) | 7.9µM* | 7.1µM* | ? | -25% | ? | ?
Cn1c(=O)oc2cc(S(=O)(=O)N3CCCC(C(=O)NCCc4ccc(Cl)cc4)C3)ccc21 (stereo not given) | 0%[46.1 µM] | / | 2% | -5% | -19 | -4%[46.1 µM]
Oc1cccc(Nc2nccc3[nH]c(-c4cccc(OC(F)(F)F)c4)nc23)c1 | / | / | / | / | -14 | /
N#Cc1ccc(CSc2nnc(-c3cccs3)n2-c2ccccc2)cc1 | ? | 0.63µM* | / | / | -29 | ?
COC(C(=O)Nc1ccc(F)cc1)c1ccccc1 (stereo not given) | -20% | 2% | -10% | -15% | -13 | 0%
Cc1ccc(NC(=O)CSc2nc3ncccc3[nH]2)cc1F | / | / | -2% | 0% | 23 | ?
CC(=O)N1c2c(cc(Br)cc2S(=O)(=O)N2CCN(c3ccccc3F)CC2)CC1C (stereo not given) | ? | ? | -15% | -13% | -67* | /
CN(C)c1nc(C=C(C#N)C#N)c(Cl)n1-c1ccc(F)cc1 | ? | ? | ? | ? | -97* | ?
Cc1cccc(C(C)C)c1NC(=O)COC(=O)c1cccc(S(=O)(=O)N2CCc3ccccc3C2)c1 | 0% | 15% | -18% | i | -79* | ?
Cc1ccc(CNC(=O)C2CCC(CNS(=O)(=O)c3ccc(C)cc3)CC2)cc1 (stereo not given) | / | / | -22% | i | 0 | 28%[46.1 µM]
O=C(c1ccc(-c2ccc(Cl)cc2)o1)N1CCN(c2ccc([N+](=O)[O-])cc2Cl)CC1 | -1% | ? | -21% | -13% | -80* | ?
Cc1cc(NC(=O)CS(=O)CC(=O)Nc2c(C)cccc2C)ccc1-n1cnnn1 (stereo not given) | ? | 4% | -6% | -25% | 14 | 4%[46.1 µM]
CCOc1ccc(S(=O)(=O)N2CN(c3cccc(C(C)=O)c3)c3nc4ccccc4nc32)cc1 | -11% | ? | -7% | i | -71* | ?
CCn1c2ccccc2c2cc(NC(=O)c3cc(OC)cc(OC)c3)ccc21 | ? | ? | ? | -25% | -92* | ?
CCOC(=O)N1CCc2c(sc3c2c(=O)n(-c2ccc(Cl)cc2)c(=O)n3CC(C)C)C1 | 9%[46.1 µM] | / | -16% | -14% | -65* | -15%[46.1 µM]
Cc1cccc(OCC(=O)Nc2ccc3nc(Nc4cccc(C(F)(F)F)c4)cc(C)c3c2)c1 | / | / | -28% | -21% | -35 | -1%[46.1 µM]
Cc1ccc(NC(=O)Nc2csc3c2CCCC3)c(C)c1 | 0%[46.1 µM] | / | -12% | -12% | -29 | /
Cc1c(C)n(CCN(C)C)c2ccc(C(=O)OCCN(C)C)cc12 | / | 11µM* | / | / | -10 | /
SMILES | Marburg entry inh | HCV inh | VACV Venus inh | Vaccinia mCherry | HCMV antiviral | Lassa entry inh
CCOC(=O)[C@]12CCCC=C1N(Cc1ccc(Cl)cc1Cl)C(=O)[C@H](CC(=O)NCc1ccc(OC)c(OC)c1)C2 | / | / | ? | ? | -71* | /
Cc1noc(-c2ccc(Cl)cc2)c1C(=O)O/N=C(\N)c1ccc(C(C)(C)C)cc1 | ? | ? | -9% | -11% | -100* | ?
Cc1ccnc(NC(=O)c2cccc(S(=O)(=O)N3CCOCC3)c2)c1 | 0% | -8% | -7% | i | 17 | 10%
CC(C)C[C@H]1CN([C@@H](CC(C)C)CN2CCC[C@@H]2CN2C(=S)NC[C@@H]2Cc2ccc(O)cc2)C(=S)N1CCc1ccccc1 | / | / | -16% | -15% | -7 | /
CC(=O)OCC(O)C1(O)CCC2C3CCC4=CC(=O)CCC4(C)C3C(O)CC21C (stereo not given) | / | / | / | / | 79 | /
COc1ccccc1-c1nnc(NC(=O)CCS(=O)(=O)c2ccc(F)cc2)o1 | / | / | 4.5µM* | ? | -11 | /
CCOc1ccc(N(CC(=O)Nc2ccc(F)c(F)c2)S(=O)(=O)c2c(C)noc2C)cc1 | -6% | 0% | -10% | 19% | -63* | 6%
CCOc1cccc(=NC2CCCCC2)c2c(C)n(C)c(C)c12 | ? | ? | ? | 20µM* | -110* | -25%
COc1ccccc1CNC(=O)CCc1c(C)nn(-c2ccc(N3CCCC3)nn2)c1C | / | / | -8% | -9% | ? | -9%[46.1 µM]
Cc1ccc(N2CC(C(=O)N3CCCCC3)CC2=O)cc1C (stereo not given) | / | 3% | / | / | -61* | /
CCCN(C(=O)CSc1cc(-c2ccccc2)c2ccc(OC)cc2n1)C1CCS(=O)(=O)C1 (stereo not given) | -8% | -15% | -13% | -13% | 20 | 3%
CCOC(=O)Nc1ccc(N2CCOCC2)c(S(=O)(=O)Nc2ccc(Cl)cc2)c1 | 10µM* | ? | -6% | -28% | 28 | ?
Cc1ccc(S(=O)(=O)N2CCOCC2)cc1C(=O)N1CCN(c2ccc(C(F)(F)F)cn2)CC1 | ? | 10µM* | -6% | i | -76* | ?
CC(=O)N(c1ccc(Cl)cc1)c1cn(C(C)=O)c2ccccc12 | ? | 4% | -13% | -5% | 72 | -28%[46.1 µM]
CCCCCn1c(CN2CCN(c3ccc(OC)cc3)CC2)nc2c1c(=O)[nH]c(=O)n2C | -9%[46.1 µM] | / | 0% | -16% | -4 | ?
O=C(Nc1ccccc1SCC1CSc2nc3ccccc3c(=O)n21)c1ccccc1Cl (stereo not given) | ? | 3% | 25% | / | ? | ?
O=Cc1ccc(Sc2nnc(-c3ccccc3)o2)c([N+](=O)[O-])c1 | ? | -20% | / | / | / | -14%
COc1ccc(NC(=S)NC(=O)c2ccc3c(c2)OCCO3)cc1 | ? | -6% | -19% | -4% | -22 | -8%
CCn1cc(CN2CCC(C(=O)Nc3cccc(-c4cccc(F)c4)c3)CC2)cn1 | -25% | 8.9µM* | -24% | -7% | -63* | -15%
